G9a block – inhibitors of human histone lysine methyltransferase G9a | 8.8% of 350,000 active | Potency, µM (series often up to 102 µM), for the others: at the highest dose activity, negative = inhibition, actives largely listed as inhibitors | G9a H3K9 monomethylation, AlphaScreen, 2 h | Q96KQ7; note: potency is the fitted concentration of half-maximal effect; nearly all actives have a fitted effect of over 75% in size
Target sequence (Q96KQ7 913-1193 limits assumed): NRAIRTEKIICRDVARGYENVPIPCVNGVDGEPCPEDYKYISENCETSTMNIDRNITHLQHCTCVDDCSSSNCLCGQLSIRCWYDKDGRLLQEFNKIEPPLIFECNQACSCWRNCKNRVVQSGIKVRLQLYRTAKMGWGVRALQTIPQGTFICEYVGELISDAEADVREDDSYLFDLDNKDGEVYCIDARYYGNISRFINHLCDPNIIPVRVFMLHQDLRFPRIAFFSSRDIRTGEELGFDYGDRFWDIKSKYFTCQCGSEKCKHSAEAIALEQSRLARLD
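Signal arises when biotinylated H3K9 peptide, once monomethylated, bridges streptavidin donor and antibody-captured acceptor beads. Enzyme at 20 nM was preincubated 15 min with test compounds; peptide 500 nM and SAM 20 uM then reacted for 2 h.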
PLK1 PBD inh – blocks phosphopeptide binding to human PLK1 polo-box domain | P53350 | Plk1 PBD binding of FITC phosphopeptide, fluorescence polarization | Potency, µM, for the others: max response, negative = inhibition, hits mostly inhibitors | 2.8% of 360,000 active | AID 720504; note: potency is the fitted concentration of half-maximal effect; series mostly up to about 57 µM; nearly all actives have a fitted effect of over 65% in size
Sfp inh – blocks B. subtilis Sfp PPTase activity; Q9F4F7; Biochemical Sfp PPTase activity, qHTS; Potency, µM, for the others: largest response in the series, negative = inhibition, most hits filed as inhibitors; 3.5% of 310,000 active; AID 1490;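 note: the enzyme is Sfp with the accession as filed and its product quenches rhodamine fluorescence; potency is the fitted concentration of half-maximal effect; 0% = enzyme reaction without inhibitor and -100% = no enzyme wells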
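Buffer: 50 mM Hepes-Na pH 7.6, 10 mM MgCl2, 0.01% Nonidet P-40, 0.01% BSA. Enzyme 15 nM, pre-exposed to compound 15 min; substrates then added and fluorescence change tracked over 30 min.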
CCT modulator – cytosolic chaperonin activity modulation | 0.3% of 360,000 active | AID 651819 | activity change, % (no concentration beside the values), hits read low | purified chaperonin ATPase assay, HTRF ADP detection, 30 min; in the data active = activity change below about -30%
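First, chaperonin was dispensed at 40 nM or 20 nM final depending on batch activity. Next, compounds were pinned at 76 uM and ATP added at 10 uM. After 30 min at 37 °C, ADP detection reagents ran 30 min at ambient temperature.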
MmCpn inh – M. maripaludis TRiC chaperonin inhibition; purified Mm-Cpn ATPase, ADP Transcreener TR-FRET; Potency, µM (titrated, usually from 76.9 µM), for inactives: top-dose activity, negative = inhibition, most hits filed as inhibitors; 0.031% of 330,000 active; note: potency is the fitted concentration of half-maximal effect; nearly all actives have a fitted effect of over 80% in size
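ATPase turnover read by TR-FRET ADP competition (Eu cryptate antibody/ADP-d2, 665/590 nm): 10uM ATP final, 25nM Mm-CPN final, 30 min 37degC after 10-min compound preincubation, pH 7.4 Tris/KCl/MgCl2/DTT buffer.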
VDR inhibitor – blocks the human vitamin D receptor. AID 504847. 0.93% of 400,000 active. VDR-SRC2-3 peptide fluorescence polarization, 2 h. Potency, µM, for inactives: max response, negative = inhibition, hits mostly inhibitors. P11473; note: potency is the fitted concentration of half-maximal effect
Target sequence (P11473 whole entry, looked up): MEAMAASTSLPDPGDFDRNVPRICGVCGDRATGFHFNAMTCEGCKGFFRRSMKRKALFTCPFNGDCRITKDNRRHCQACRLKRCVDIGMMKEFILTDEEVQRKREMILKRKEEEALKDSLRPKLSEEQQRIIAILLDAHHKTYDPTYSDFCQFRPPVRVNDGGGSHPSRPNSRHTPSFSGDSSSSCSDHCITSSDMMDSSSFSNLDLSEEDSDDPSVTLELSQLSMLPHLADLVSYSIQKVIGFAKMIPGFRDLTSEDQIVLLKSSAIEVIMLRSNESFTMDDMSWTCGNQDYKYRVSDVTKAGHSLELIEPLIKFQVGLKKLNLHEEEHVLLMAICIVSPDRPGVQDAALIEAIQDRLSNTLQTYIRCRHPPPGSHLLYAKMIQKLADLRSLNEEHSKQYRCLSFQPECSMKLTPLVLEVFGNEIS
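VDR–SRC2-3 interaction, FP format. Cmpds 23 nl via pintool, brief spin, 2 h ambient incubation.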
Numbers without * were called inactive; ? = inconclusive; · = no result given; [ ] = remark or other dose. Only some compounds are listed: those with a hit (about 10% of all), similar ones and a draw of the others. Unless noted, calls come from the whole dose curve; as a rule, active = well fitted curve in the direction sought with a large enough effect; inconclusive = small, poorly fitted or top-dose-only effect, or another doubt; inactive = no such curve, though single readings can be large; an effect the other way counts as inactive or inconclusive. Unless noted, % is set by controls: 0 for no effect and ±100 for the full control effect.

SMILES	G9a block	PLK1 PBD inh	Sfp inh	CCT modulator	MmCpn inh	VDR inhibitor
CCn1c(=O)n(CC)c2cc(N3CCCC3)c(NC(=O)c3ccc(C)c([N+](=O)[O-])c3)cc21	8.9µM*	-11%	-24%	0	-6%	2%
C/C(CCC(=O)OC[C@H]1O[C@H](C#Cc2ccccc2)C=C[C@@H]1Oc1ccc(C)cc1)=N\O[C@@H](C)CN1CCCCc2nc(C)c(C)cc21	35µM*	·	-5%	·	-4%	·
COc1ccc(C(=O)NCCn2cc(SCc3ccc(C(F)(F)F)cc3)c3ccccc32)cc1OC	-32%[59 µM]	·	·	·	·	-5%
CC(C)c1cccc(C(C)C)c1NC(=O)c1ccc(-c2cc(Cl)ccc2Cl)o1	·	-1%	·	0	·	·
COc1ccc2c(c1)C(=O)N(c1ccccc1OC)C(=O)C2(C)C	5%[59 µM]	1%	-3%	1	0%	1%
CN(C)CCOCCOc1ccc(Cl)cc1C(C)(C)C	8.9µM*	6%	-25%	0	2%	3%
Cc1ccc(C2=NS(=O)(=O)N(C)C(C(=O)Nc3ccc(F)cc3F)=C2)cc1	71µM*	-4%	-1%	1	1%	-13%
O=C(Nc1cccc(S(=O)(=O)NC2=NCCCCC2)c1)C1COc2ccccc2O1 (stereo not drawn)	50µM*	-22%	20%	1	2%	17%
COCCCNC(=O)C1CCCN(c2ncnc3onc(C)c23)C1 (stereo not drawn)	1%[59 µM]	·	·	·	·	6%
COc1ccc(NC(=S)NNC(=O)c2ccc(S(=O)(=O)N3CCOCC3)cc2)cc1	40µM*	-3%	30%	0	-7%	43%
CC(=O)c1sc(NC(=O)C2CC(=O)N(Cc3ccco3)C2)nc1-c1ccccc1 (stereo not drawn)	50µM*	-14%	·	-3	-5%	-18%
COc1ccc(-c2nc3ccccc3s2)cc1O	?	24µM*	-7%	3	-5%	-3%
Cc1nn(C)c(C(=O)Nc2ccc(Cl)c([N+](=O)[O-])c2)c1Cl	16µM*	-5%	3%	0	3%	-16%
CCCOC(=O)N[C@@H]1C(=O)N2C(C(=O)OCCC)=C(C)CS[C@H]12	·	1%	?	-2	3%	-29%
Cc1csc(N/N=C/c2ccc([N+](=O)[O-])cc2)n1	-2%[59 µM]	-12%	-6%	-1	?	-6%
C=CCNc1nc(-c2c(C)nc3ncccn23)cs1	5%[0.501 µM]	-9%	2%	-1	-1%	-11%
OC(COc1ccc(Br)cc1)Cn1ccnc1 (stereo not drawn)	79µM*	-7%	2%	-2	1%	0%
Nc1ccn(-c2ncc(C(F)(F)F)cc2Cl)c(=O)n1	25%[12.7 µM]	1%	20%	-2	-6%	-10%
COc1ccc(N2CCN(C(CNS(=O)(=O)c3c(C)cc(C)cc3C)c3ccco3)CC2)cc1 (stereo not drawn)	7.1µM*	·	·	·	·	5%
CCCCn1c(SCC(N)=O)nc2sc3c(c2c1=O)CCC3	22%	-6%	18%	-4	-4%	-13%
Cc1nc(NC(=O)C23CC4CC(CC(C4)C2)C3)sc1Cc1ccc2c(c1)OCO2	35µM*	-5%	9%	-5	-2%	-3%
O=C(Nc1cc(-c2ccccc2)sc1C(=O)O)c1cccc(F)c1	27%	30µM*	0%	0	-5%	-2%
CCC1(C)CC(=O)N(c2ccc(C(=O)O)c(O)c2)C1=O (stereo not drawn)	50µM*	-5%	24%	-2	-1%	2%
CCCN(CCC)CCCNC(=O)Cn1cnc2onc(-c3ccc(F)cc3)c2c1=O	-8%[59 µM]	·	·	·	·	13%
C/C=C1\COC(C(=O)NCCN2CCCC2)(C(F)(F)F)C=C1C=C1CCCCC1 (stereo not drawn)	·	-20%	7%	-3	·	-15%
SMILES	G9a block	PLK1 PBD inh	Sfp inh	CCT modulator	MmCpn inh	VDR inhibitor
N#Cc1nc(-c2ccc(F)cc2)oc1N1CCCCC1	13µM*	5%	-18%	0	-3%	-8%
COc1ccccc1CNC(=O)C1CCCN(c2nc3ccccc3n3cccc23)C1 (stereo not drawn)	-6%[59 µM]	·	·	·	·	-6%
O=C(O)c1cc(O)c2c(c1)[C@@H]([C@H]1c3cc(C(=O)O)cc(O)c3C(=O)c3c(O[C@@H]4O[C@H](CO)[C@@H](O)[C@H](O)[C@H]4O)cccc31)c1cccc(O[C@@H]3O[C@H](CO)[C@@H](O)[C@H](O)[C@H]3O)c1C2=O	·	2.7µM*	·	0	-7%	-20%
CCCCN(CC)C(=O)CSc1nc2ccccc2c(=O)n1Cc1ccco1	-5%[59 µM]	·	·	·	·	17%
Cc1sc(NC(=O)C2=COCCO2)c(C(N)=O)c1C	7%[0.501 µM]	-7%	·	-3	1%	-11%
COCCNC(=O)C1CCC(CNS(=O)(=O)c2c(C)cc(C)cc2C)CC1 (stereo not drawn)	37%	-9%	11%	-2	1%	-17%
O=C(Nc1ccc(Cl)cc1F)C1CC(=O)N(Cc2ccco2)C1 (stereo not drawn)	56µM*	-13%	·	-1	0%	?
COc1ccc(NC(=O)c2ccccc2NS(=O)(=O)c2ccc(C)cc2)c([N+](=O)[O-])c1	3.2µM*	4%	10%	0	0%	-2%
O=S(=O)(c1ccc(Br)cc1)c1nc(-c2ccco2)oc1NCC1CCCO1 (stereo not drawn)	35µM*	-12%	6%	2	1%	-1%
CC(C)Oc1ccc(CNC(=O)C2COc3ccccc3C2)cc1 (stereo not drawn)	-2%[59 µM]	·	·	·	·	6%
CC(C)c1ccc(NC2CCCN(C(=O)c3n[nH]c4c3CCC4)C2)cc1 (stereo not drawn)	71µM*	-1%	10%	0	0%	12%
CCOc1ccc(C(=O)c2oc3ccccc3c2NC(=O)Cc2coc3cc(C)cc(C)c23)cc1	-24%[59 µM]	·	·	·	·	2%
CCN(CC)CCNc1nc(-c2ccco2)c2c(c1C#N)CC(C)(C)OC2	6%	-5%	5%	-14	2%	1%
Cn1c(NN)nc2c1c(=O)n(Cc1ccccc1)c(=O)n2C	28µM*	-22%	?	3	0%	-9%
Cc1cc(SCC(=O)c2ccc(O)c(O)c2)n2nc(C)c(-c3ccccc3)c2n1	11µM*	-8%	0%	0	0%	-3%
Cn1nc(C(=O)N2CCN(c3ccccc3F)CC2)c2c1-c1ccccc1SC2	14µM*	·	·	·	·	-4%
CCSc1nc2c([nH]c3ccccc32)c(=O)n1CC	-33%[59 µM]	·	·	·	·	1%
CC1=C(C(=O)Nc2ccccc2)C(c2ccncc2)n2nc(SCc3ccccc3)nc2N1 (stereo not drawn)	-4%[59 µM]	·	·	·	·	-10%
Cc1ccccc1C(=O)Nc1cccc(C(=O)N/N=C/c2cc(Cl)cc([N+](=O)[O-])c2O)c1	32µM*	-25%	15%	1	-5%	-2%
COc1cccc(NC(=S)N(CCCN2CCCC2)Cc2ccco2)c1	16%	8%	21%	0	3%	-16%
COCc1ccc2oc(C(=O)O)cc2c1	?	3.4µM*	3%	-1	3%	-15%
CCOC(=O)NC1(NC2CCCCC2)Oc2ccccc2O1	4µM*	-4%	56µM*	1	0%	-12%
COc1cc(OC)c(NC(=O)c2csc3c2CCC(C)C3)cc1Cl (stereo not drawn)	-14%[59 µM]	·	·	·	·	-21%
O=C(O)CSc1ncnc2nc[nH]c12	-29%[59 µM]	-5%	7%	0	1%	5%

Bioassay records: PubChem BioAssay, National Center for Advancing Translational Sciences (NCATS)
